Experimental data taken from PubChem BioAssay AID1851 (National Center for Advancing Translational Sciences (NCATS), 2009).
In all, about 16,000 compounds went through this assay and about 4,000 (25%) were called active. Another 26% or so got no clear call; they are omitted. Not all results are given here. A number with no mark means an inactive call. Calls follow the shape of the dose curve; as a rule, active = well fitted curve in the direction sought with a large enough effect; inconclusive = small, poorly fitted or top-dose-only effect, or effect the other way; inactive = no such curve, though single readings can be large or run the other way.

What follows are molecules tested against Cytochrome P450 2C9 (Homo sapiens) (UniProt P11712) (assay: Cytochrome panel assay with activity outcomes). Settings: recombinant CYP, pro-luciferin dealkylation, luminescence, p450-cyp2c9; series mostly up to 57.1 µM; activity, negative = inhibition: at the top concentration.
Sequence of Cytochrome P450 2C9 (Homo sapiens) (P11712 whole entry, looked up): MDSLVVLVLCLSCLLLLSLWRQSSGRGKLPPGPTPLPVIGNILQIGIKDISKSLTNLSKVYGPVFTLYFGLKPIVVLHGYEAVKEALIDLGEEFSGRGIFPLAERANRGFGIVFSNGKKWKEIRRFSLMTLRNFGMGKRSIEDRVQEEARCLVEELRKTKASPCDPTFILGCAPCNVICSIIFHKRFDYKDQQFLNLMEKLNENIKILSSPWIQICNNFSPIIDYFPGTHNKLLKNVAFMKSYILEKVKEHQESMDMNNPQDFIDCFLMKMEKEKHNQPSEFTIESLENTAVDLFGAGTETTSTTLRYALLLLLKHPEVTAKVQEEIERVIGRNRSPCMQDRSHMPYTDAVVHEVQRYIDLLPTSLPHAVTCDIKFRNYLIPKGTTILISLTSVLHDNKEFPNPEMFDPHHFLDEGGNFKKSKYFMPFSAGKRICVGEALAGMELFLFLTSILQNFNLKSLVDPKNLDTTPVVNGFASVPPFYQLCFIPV
% is scaled to controls: 0 for no effect and ±100 for the full control effect.

SMILES | activity, negative = inhibition | AC50
COCC(=O)N1CCC[C@@]2(CCN(Cc3ccccc3OC)C2)C1 | 6.92% | 
CCOC(=O)N1CCC(NC(=O)C2CCN(S(=O)(=O)N3CCCC3)CC2)CC1 | 2.87% | 
c1cncc(-c2cncnc2NC2CCNCC2)c1 | 17.3% [at 2.29 µM] | 
C(=N\n1cnnc1)/c1cccn1-c1ccccc1 |  | 5.01 µM (active)
Cc1ccc2cc(C)c3nnc(SCC(=O)NCc4ccco4)n3c2c1 |  | 15.8 µM (active)
C[C@@H](C(=O)Nc1ccc2ccccc2c1)[C@H]1C[C@]1(C)[C@H](NC(=O)c1cnccn1)c1ccccc1 |  | 5.01 µM (active)
NC(=O)c1cc[n+](CC2=C(C(=O)[O-])N3C(=O)[C@@H](NC(=O)Cc4cccs4)[C@@H]3SC2)cc1 | 2.83% [at 25.6 µM] | 
Cc1cccc(C(CC(=O)N2CCCC2)c2ccccc2)c1O (stereo unspecified) |  | 3.98 µM (active)
CCc1ccc(C(C(=O)NCc2ccc(OC)cc2)N(CCOC)C(=O)Cc2cccs2)cc1 (stereo unspecified) |  | 10 µM (active)
Cc1cc(Oc2ccc(-c3ccccc3)cc2)nc(N2CCOCC2)n1 |  | 3.98 µM (active)
Cc1ccc(C(C(=O)NCc2ccco2)N(C(=O)CNC(=O)c2cccs2)c2ccc(C)cc2C)cc1 (stereo unspecified) |  | 0.447 µM (active)
CCOC(=O)CCN1C(=O)[C@H]2[C@H]3[C@H](O)[C@H](O)C/C(=N/OC[C@@H](O)COCc4ccco4)[C@@H]3CC[C@@H]2C1=O | -5.27% [at 11.4 µM] | 
O=C(O)CCC(=O)N1CCC[C@H]1C(=O)O | 21.5% | 
CN(C)c1nc(N)c(C(=O)N=C(N)N)nc1Cl | -9.29% | 
Cc1cccn2c(=O)c(C=NCc3ccco3)c(Nc3ccc(SC(F)F)cc3)nc12 | -27.9% | 
CN(C)Cc1ccccc1-c1nccc(N(C)Cc2ccco2)n1 | -2.53% [at 2.29 µM] | 
Cc1ccc(C(C(=O)NC2CCCCC2)N(CC2CCCO2)C(=O)CNC(=O)c2cccs2)cc1 (stereo unspecified) | -15.9% | 
CC/C=C\CC[C@H](O)C1=CCCCC1=O | -1.13% [at 11.4 µM] | 
O=C(CC1CCCC1)Nc1ccc2c(c1)CCC2 | -31% | 

SMILES | activity, negative = inhibition | AC50
CC(=O)[C@@H]1[C@@H]2C(=O)N(C3CCCCC3)C(=O)[C@@H]2C2c3ccccc3C=CN21 (stereo partly specified) |  | 15.8 µM (active)
COc1ccc(NC(=O)N2CCCC3(CCNCC3)C2)cc1 | -5.11% | 
COCCn1c(=O)c(-c2cn(C)c3ccccc23)nc2cnc(OCc3ccccc3)nc21 | 23.6% | 
COC(=O)[C@@]1(Cc2ccccc2)[C@H]2c3cc(C(=O)N4CCCC4)n(Cc4ccc(OC)c(OC)c4)c3C[C@H]2CN1C(=O)c1ccccc1 |  | 1.26 µM (active)
CCOC(=O)c1sc(NS(=O)(=O)c2ccccc2)nc1C |  | 1 µM (active)
CCOc1ccc(-c2nnc3ccc(SCC(=O)NCc4ccco4)nn23)cc1 |  | 11.2 µM (active)
CCCNC(=O)Cn1cnc2sc(C(=O)Nc3ccc4c(c3)OCO4)c(C)c2c1=O |  | 1.12 µM (active)
Fc1ccc2nc(Nc3nc4c(s3)CCCC4)sc2c1 |  | 14.1 µM (active)
Brc1ccc(-c2nnc(-c3cccc(Br)c3)o2)cc1 | -6.6% | 
COC(=O)c1ccc(C23CC2(C(NP(=O)(c2ccccc2)c2ccccc2)c2ccccc2)C3)cc1 (stereo unspecified) |  | 10 µM (active)
OCCN(Cc1ccccc1)Cc1cccc(Cl)c1Cl |  | 3.98 µM (active)
O=C(O)Cc1c(O)ccc2ccccc12 | -24.2% [at 11.4 µM] | 
CC(=O)NNc1cccc(Cl)n1 | -15.4% | 
O=C(O)C1C2C=CC3(CN(Cc4ccccn4)C(=O)C13)O2 (stereo unspecified) | -6.93% | 
CC(SCc1cn2cc(Cl)ccc2n1)C(=O)O (stereo unspecified) | -37.7% | 
Cc1noc(C)c1C(=O)N1CCC2(CCN(Cc3ccncc3)CC2)CC1 | -13.8% | 
COc1ccc(CNc2cc(-c3cccnc3)ncn2)c(OC)c1 | 17.1% [at 2.29 µM] | 
N=c1c(C(=O)NC2CCCC2)cc2c(=O)n3ccccc3nc2n1C1CCCC1 | -18.4% | 
N#Cc1c(-c2ccccc2)no[n+]1[O-] | 4.32% | 

SMILES | activity, negative = inhibition | AC50
C[C@@H](c1ccccc1)N1C(=O)[C@@H]2[C@H]3C(=CC[C@H]2C1=O)C(=O)[C@H]1O[C@H]1[C@H]3O | -6.91% [at 11.4 µM] | 
COC(=O)[C@@]1(Cc2ccc(F)cc2)[C@H]2c3cc(C(=O)N4CCCC4)n(Cc4ccccn4)c3C[C@H]2CN1C(=O)c1ccccc1 |  | 2 µM (active)
CNC(=S)Nc1ccc2nc(C)c(C)nc2c1 | -19.6% | 
COc1ccccc1CCn1c(=O)c(-c2cn(C)c3ccccc23)nc2cncnc21 |  | 0.316 µM (active)
O=C(O)CC12C[C@H]3C[C@@H](CC(O)(C3)C1)C2 | -4.71% [at 11.4 µM] | 
COCC(=O)N1CCC2(CC1)CN(Cc1ccc(C#N)cc1)C2 | -0.1% | 
CS(=O)(=O)N1CCN(c2ccc([N+](=O)[O-])c(NCc3ccccc3)c2)CC1 |  | 12.6 µM (active)
O=C(O)CCC(=O)c1ccc(Cl)cc1 | 18.6% [at 11.4 µM] | 
Cc1ccc(/C=C/C2=Cc3c(sc(NC(=O)CSc4n[nH]c(N)n4)c3C#N)C(C)(C)C2)o1 |  | 2.82 µM (active)
O=C(CN1CCN(Cc2ccccc2)CC1)c1ccc(Br)cc1 | -28.3% | 
O=C1Nc2ccccc2C1=Nc1ccc(S(=O)(=O)Nc2nccs2)cc1 | 8.43% [at 11.4 µM] | 
COc1cc(N=c2ssnc2Cl)cc(OC)c1OC |  | 6.31 µM (active)
NC(=S)Nc1ccc(Oc2ccc(NC(N)=S)cc2)cc1 |  | 7.08 µM (active)
COc1ccccc1NC(=O)Cn1cncc1-c1ccc([N+](=O)[O-])cc1 | -12.7% | 
CS(=O)(=O)N1CCC2(CCN(C(c3ccccc3)c3ccccc3)CC2)CC1 | -25.5% | 
C=CC(C)(C)c1[nH]c2ccccc2c1C1=C(O)C(=O)C(c2c[nH]c3c(CC=C(C)C)cccc23)=C(O)C1=O |  | 7.94 µM (active)
CC(C)=NOCc1cccc(-c2cc(-c3ccccc3)no2)c1 |  | 3.98 µM (active)
O=C1C(Cl)=C(Nc2ccc(S(=O)(=O)Nc3ccccn3)cc2)C(=O)c2ccccc21 |  | 2 µM (active)
